From article PMC5540273 (PLoS ONE, 2017)

Tests used:
PCTK1 = system: T1, PCTK1
T1 construct: gene CDK16

PCTK2 = system: T2, PCTK2
T2 construct: gene CDK17

PCTK3 = system: T3, PCTK3
T3 construct: gene CDK18

PIK4CB = system: T4, PIK4CB
T4 construct: gene PI4KB
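Further: kd values determined as follow-up on hits from a single-replicate KINOMEscan panel screen.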

Question: For `COc1ccc(Nc2nccc(N3CCC(NC(=O)C(C)c4ccc(Cl)cc4)CC3)n2)cc1` (stereo not shown) [GSK1379812], which Kd (PCTK1) is on record?
Answer: The Kd was greater than 10000 nM.

Question: How did the Kd (PCTK1) turn out when `O=C(Nc1n[nH]c2nc(-c3ccco3)c(Br)cc12)C1CCN(Cc2ccccc2)C1.O=C(O)[C@H](O)[C@@H](O)C(=O)O` (stereo not shown) [SB-742034] was run?
Answer: Its Kd is 150 nM.

Question: What about the Kd (PCTK2) of the same compound?
Answer: The Kd was 240 nM.

Question: For `CC(=O)c1c(C)c2cnc(Nc3ccn(C)n3)nc2n(C2CCCC2)c1=O`, which Kd (PCTK3) is on record?
Answer: The Kd was greater than 10000 nM.

Question: With `Cn1cnc2c(N)ncnc21` [SKF-97623] as the compound, how does the Kd (PDGFRA) read?
Answer: Its Kd is greater than 10000 nM.

Question: With `Cc1cnc(N)c(/C=C/c2cncc(C(=O)NCCc3ccc(Cl)cc3Cl)c2)c1.Cl` [GSK190937] as the compound, how does the Kd (PDGFRA) read?
Answer: The Kd was 39 nM.

Question: With `CC[C@@H]1CO[C@H](C(=O)Nc2ccccc2)CN1c1cc(-c2ccc3c(N)n[nH]c3c2)nc(NC)n1` [GSK2376236] as the compound, how does the Kd (PDPK1) read?
Answer: Its Kd is 1.7 nM.

Question: What about the Kd (PKN1) of the same compound?
Answer: Its Kd is greater than 10000 nM.

Question: For `CNc1nc(-c2ccc3c(N)n[nH]c3c2)cc(N2C[C@@H](C(=O)Nc3ccccc3)CC[C@H]2C)n1` [GSK2298859], which Kd (PDPK1) is on record?
Answer: The Kd was 1.7 nM.

Question: `Cc1nccc(-c2c(-c3ccc(F)cc3)ncn2CCCN2CCOCC2)n1.Cl` [SB-282975] was tested. Which Kd (PHKG2) did it give?
Answer: The Kd was greater than 10000 nM.

Question: For `Cc1c(Cn2c(C)c(C)n3c(=O)cc(N4CCOCC4)nc23)cccc1C(F)(F)F` [GSK2328680], which Kd (PIK3CD) is on record?
Answer: The Kd was 620 nM.

Question: What about the Kd (PLK2) of the same compound?
Answer: Its Kd is greater than 10000 nM.

Question: With `COc1cccc(NC(=O)Nc2ccc(C)c(-c3ccc(C(=O)Nc4ccncc4)cc3)c2)c1` [GSK1398474] as the compound, how does the Kd (PIK3CG) read?
Answer: Its Kd is greater than 10000 nM.

Question: Which Kd (PIK3CG) does the source give for `Fc1ccc(-c2nc3n(c2-c2ccncc2)CCS3)cc1` [GI98581] here?
Answer: The Kd was greater than 10000 nM.

Question: Which results are given for `Cc1c(Cn2c3ccccc3n3c(=O)cc(N4CCOCC4)nc23)cccc1C(F)(F)F` [GSK2306394]?
Answer: Kd (PIK4CB): > 10000 nM; Kd (PKN1): > 10000 nM
